What all share (assay): NCI-60 one-dose screen, 48 h (100 = growth as untreated, 0 = no growth, -100 = all killed)
What all share (details): 10 µM unless noted

In test [1] the test system is HCT-15 colon.
For test [2], the system named is HT29 colon.
Test [3] relates to SNB-75 CNS.
Test [4] has as its system SNB-19 CNS.
For test [5], the system named is U251 CNS.
The subject of test [6] is PC-3 prostate.
The test system of test [7] is SK-MEL-5 melanoma.
Test [8] deals with UACC-62 melanoma.
The subject of test [9] is LOX IMVI melanoma.
The test system of test [10] is SK-MEL-28 melanoma.

Where “and” joins values, the source holds several entries; their conditions need not be identical. Equal entries are not always repeated. This is part of a sample that, as a whole, favours compounds with a hit. Of some 83,000 tested, about 20% had one in any assay.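 Results are percent growth after 48 hours of single-concentration exposure. 100 means growth as in untreated cells, lower positive values show inhibition; negative values down to -100 show cell death.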 Calls of active or inactive are those of the source. How the source made its calls: active means growth percent below 10; inactive means the rest.

Turning to `C[Se]/C=C1/C(=O)N(c2c(Cl)cccc2Cl)c2ccccc21`, the growth is 45.7% (inactive) in test [1]; 7.79% (active) in [2]; -30.8% (active) in test [3]; 32.6% (inactive) in test [4]; 25.1% (inactive) in test [5]; 31.3% (inactive) in test [6]. Further, the growth is 38.9% (inactive) in test [7], 27.8% (inactive) in test [8], 17.7% (inactive) in test [9] and 8.1% (active) in test [10].
`CCCC(C)SP(=S)(SC(C)CCC)SC(C)CCC` (stereo not given): the growth in [1] is 103% (inactive); in test [2] it was 100% (inactive); in [3], 106% (inactive); in test [4] it was 108% (inactive); in test [5], 103% (inactive); in test [6] it was 99.8% (inactive). The growth in test [7] is 91.9% (inactive); in test [8], 101% (inactive); in [9], 93.6% (inactive); in [10], 107% (inactive).
In the case of `Oc1ccccc1C=NCCN=Cc1ccccc1O.[Fe]`, the growth was 101% (inactive) in [1]; 72.4% (inactive) in [2]; 77.2% (inactive) in test [3]; 87.1% (inactive) in test [4]; 26.4% (inactive) in test [5]; 79.2% (inactive) in [6]. Further, the growth in test [7] was 66.5% (inactive); in test [8], 58.4% (inactive); in test [9] it was -80.2% (active); in [10], 117% (inactive).
Turning to `O=C1NC(=O)C(=Cc2ccccc2)C(=O)N1`, the growth in test [1] was 98.6% (inactive) and 106% (inactive); in test [2] it was 105% (inactive) and 99% (inactive); in [3], 105% (inactive) and 96.5% (inactive); in test [4], 106% (inactive); in test [5], 97.4% (inactive) and 92.2% (inactive); in [6] it was 81% (inactive) and 96.2% (inactive). Moreover, the growth in test [7] is 109% (inactive) and 100% (inactive); in [8], 90.3% (inactive) and 105% (inactive); in [9], 94% (inactive) and 97.1% (inactive); in [10] it was 104% (inactive) and 115% (inactive).
As to `CCCCCCCCCCCCCCCC[N+](C)(C)C`, the growth is -37.7% (active) and 23.9% (inactive) in [1]; -64% (active) and -42.4% (active) in test [2]; -77.5% (active) and -23.3% (active) in test [3]; -71.2% (active) and -40.6% (active) in test [4]; -75.5% (active) and -94.2% (active) in test [5]; -40.8% (active) and -32.8% (active) in [6]. The growth in test [7] is -94.6% (active) and -73.7% (active); in test [8], -63% (active) and 25.6% (inactive); in test [9], -71.6% (active) and -73.9% (active); in [10], -74.7% (active) and 25.6% (inactive).
Consider `O=CC1(c2ccccc2)CCN(Cc2ccccc2)CC1`, for which the growth in [1] was 103% (inactive); in test [2] it was 107% (inactive); in [3] it was 102% (inactive); in [4], 109% (inactive); in test [5], 101% (inactive); in test [6], 98.1% (inactive). In addition, the growth in test [7] was 110% (inactive); in test [8], 105% (inactive); in test [9] it was 82.8% (inactive); in test [10], 112% (inactive).
Turning to `Nc1ccc(P(=O)(O)O)cc1`, the growth is 97.4% (inactive) and 95.9% (inactive) in test [1]; 104% (inactive) and 103% (inactive) in test [2]; 95% (inactive) and 94.5% (inactive) in test [3]; 108% (inactive) and 107% (inactive) in [4]; 102% (inactive) and 94.7% (inactive) in test [5]; 99.5% (inactive) and 92.7% (inactive) in test [6]. Further, the growth in test [7] was 110% (inactive) and 107% (inactive); in test [8] it was 110% (inactive) and 99.8% (inactive); in test [9] it was 89.1% (inactive) and 98% (inactive); in [10] it was 117% (inactive) and 111% (inactive).
For the molecule `Cc1ccc(P(=O)(O)O)cc1`, the growth in test [1] was 107% (inactive); in test [2], 109% (inactive); in test [3], 107% (inactive); in test [4] it was 97.9% (inactive); in test [5], 101% (inactive); in test [6], 107% (inactive). For the same molecule, the growth in test [7] is 107% (inactive); in test [8], 98.6% (inactive); in test [9], 104% (inactive); in test [10], 112% (inactive).
On to `C[C@]12CC[C@H]3[C@@H](C[C@@H]4SC(Nc5cccc(F)c5)=N[C@@]45CC(=O)CC[C@]35C)[C@@H]1CCC2=O`, for which the growth in test [1] was 6.88% (active); in test [2], -3.32% (active); in test [3], 18.7% (inactive); in test [4], 62.8% (inactive); in test [5], 15.7% (inactive); in test [6], 19.1% (inactive). Besides, the growth in test [7] was 32.1% (inactive); in [8] it was 37.5% (inactive); in [9], 6.22% (active); in test [10] it was 39.4% (inactive).
`O=C(O)c1ccccc1N(CCO)CCCl`: the growth was 87% (inactive) in test [1]; 115% (inactive) in test [2]; 81.3% (inactive) in test [3]; 98.8% (inactive) in test [4]; 94.5% (inactive) in test [5]; 87.6% (inactive) in [6]. Moreover, the growth is 101% (inactive) in test [7], 94% (inactive) in [8], 86.6% (inactive) in test [9] and 100% (inactive) in test [10].
With `O=c1[nH]c(=O)n(Cl)c(=O)n1Cl`, the growth in test [1] is 111% (inactive) and 108% (inactive); in test [2] it was 106% (inactive) and 112% (inactive); in test [3], 124% (inactive) and 105% (inactive); in test [4], 106% (inactive) and 98.2% (inactive); in test [5], 98.5% (inactive) and 113% (inactive); in [6], 98.8% (inactive) and 98% (inactive). Besides, the growth in test [7] was 103% (inactive) and 93.7% (inactive); in test [8], 98.7% (inactive) and 101% (inactive); in [9], 109% (inactive) and 105% (inactive); in test [10], 117% (inactive) and 122% (inactive).

The values above are taken from PubChem BioAssay (NCI).
